Reference: PubChem BioAssay AID1159580 (chemical genetic matrix, 2015)
Hit rate of the full screen: of about 5,500 compounds, about 2,000 (36%) were called active. About 18% were inconclusive and are not listed. No stated cut-off is given here; in the data, active means normalized growth mostly below about 0.91 (no sharp cut-off); inconclusive means no clear call, values can overlap the other calls; inactive means mostly above about 0.92. This is one part of the list.

Test: chemical genetic growth profiling, strain panel (AID 1159580);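 further: tested at 20 µM; growth read once vehicle control cultures reached saturation at 30 °C; 1 = growth at the plate median or of vehicle wells; lower values mean less growth of the strain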
Settings: S. cerevisiae deletion strains, growth OD
[1] = locus YAL040C, strain CLN3, active compounds read low
[2] = locus YCL061C, strain MRC1 (second series), active compounds read low
[3] = locus YER002W, strain NOP16, active compounds read low
[4] = locus YNL153C, strain GIM3, active compounds read low
[5] = locus YNL175C, strain NOP13, active compounds read low
[6] = locus YNL197C, strain WHI3, active compounds read low
[7] = locus YNL224C, strain SQS1, active compounds read low
[8] = locus YOR083W, strain WHI5 (second series), active compounds read low

Measured: normalized growth

NC(CP(=O)(O)O)C(=O)O (configuration not stated)
inactive: [1] 1.09 | [2] 0.998 | [3] 1.03 | [4] 1.04 | [5] 1.01 | [6] 1.01 | [7] 1.01 | [8] 1.01 | locus YPL055C, strain LGE1, active compounds read low 1.02

N[C@H](C(=O)O)[C@H](O)C(=O)O
inactive: locus YAL013W, strain DEP1, active compounds read low 0.972 | [1] 0.965 | [2] 0.994 | locus YDR150W, strain NUM1, active compounds read low 1 | locus YDR363W, strain ESC2, active compounds read low 0.987 | [3] 1 | locus YMR307W, strain GAS1, active compounds read low 0.992 | [4] 0.989 | [5] 1.01 | [6] 0.996 | [7] 0.983 | [8] 1.06 | locus YPL241C, strain CIN2, active compounds read low 0.992
